Screens (PubChem BioAssay)
The list is not random: actives were taken first. Their share in the collection is about 2.1%.
eIF4H FP inh: inhibitors of RNA binding by human eIF4H; Q15056; eIF4H fluorescence polarization binding assay; inhibition, % at 35 µM; actives 0.94% (n = 290,000);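 further: calls also rest on retests at 20 µM and on dose response follow-up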
MLLE-PAM2 inh: inhibitors of microRNA-mediated deadenylation, human PABP1 MLLE binding; P11940; GST-MLLE / FITC-PAM2 fluorescence polarization; inhibition, % at 20 µM; actives 0.36% (n = 360,000); in the data active means inhibition above about 35%, passing the limit was not always enough;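 further: plate controls were DMSO wells with GST-MLLE for no effect and wells lacking GST-MLLE protein for full effect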
PABP polyA inh: PABP-poly(A) binding inhibition | PABP-poly(A) RNA binding, fluorescence polarization | AID 2014 | inhibition, % at 35 µM | P11940 | actives 1% (n = 290,000);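 further: calls also rest on retests at 20 µM and on dose response follow-up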
NRP1-CendR mod: NRP-1/CendR interaction modulation; O14786; FAM-RPARPAR peptide binding to NRP-1, fluorescence polarization; inhibition, % at 25 µM; actives 0.85% (n = 360,000); AID 602438;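 active means inhibition or corrected inhibition above about 18%, plus a signal ratio from 0.5 to 1.5, limit read from the data, passing the limit was not always enough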
* marks the source's active call; other numbers are inactive results; ? = inconclusive; nt = not tested or not shown. Unless noted, how the calls were made is not given here.

SMILES	eIF4H FP inh	MLLE-PAM2 inh	PABP polyA inh	NRP1-CendR mod
O=S(=O)(c1ccccc1)c1cnc2ccccc2c1	nt	-9	nt	26*
C/C(CC(=O)Nc1ccc([N+](=O)[O-])cc1)=N\NC(=O)c1ccccc1O	82*	-14	31	1
Cc1cccc(CN2[C@H](COCc3ccccc3)C=CS2(=O)=O)c1	nt	0	nt	8
O=c1c2cn[nH]c2nc(SCc2cc(=O)n3cc(Br)ccc3n2)n1-c1ccc(Br)cc1	-3	12	-7	32*
COc1ccc(OC)c(NC(=O)NC2CCCc3ccccc32)c1 (stereo unspecified)	-4	9	1	8
Cn1nc([N+](=O)[O-])c(C(C#N)c2nc3ccccc3n2C)c(Cl)c1=O (stereo unspecified)	?	65*	0	28*
Cc1noc(/C=C/c2ccccc2F)c1S(=O)(=O)N1CCC(C(=O)N2CCN(C)CC2)CC1	-15	3	6	7
O=C(NCCN1CCOCC1)C(=O)NCC1CCCO1 (stereo unspecified)	5	-4	12	38*
O=C(c1cccs1)N1CC=C(c2ccccc2)CC1	nt	3	nt	17*
COc1ccc(-c2oc3cccnc3c2/C=C/c2ccc(OC)c(OC)c2)cc1	8	-12	13	20
CC1=NN(c2ccc(C)c(C)c2)C(=O)/C1=C\C=C\c1ccc([N+](=O)[O-])o1	92*	-66	7	-48
O=C1NCCCCC1NS(=O)(=O)c1ccc(F)c(F)c1 (stereo unspecified)	6	10	2	-3
CCCN(C(=O)CSc1nnnn1-c1ccccc1OC)C1CCS(=O)(=O)C1 (stereo unspecified)	-10	-2	-3	1
CN(Cc1ccon1)C(=O)CC1C(=O)NCCN1Cc1ccc(Cl)c(F)c1 (stereo unspecified)	-9	6	-8	-5
O=C(Nc1ccccc1-c1ccccc1)c1ccccc1	-5	-8	-1	5
Cc1cccc(-n2ccc(=O)c(C(=O)Nc3ccc(S(=O)(=O)N4CCOCC4)cc3)n2)c1	0	-12	15	-1
CCOc1ccc(N(CC(=O)NCc2ccco2)C(=O)CCC(=O)Nc2ccccn2)cc1	-4	0	12	5
CC(=O)Nc1ccc(SCC(=O)c2cc(C)n(-c3ccccc3F)c2C)cc1	2	40*	-10	6
CCn1cc(-c2ccnc3cc(C(=O)O)nn23)c(C)n1	-12	12	-10	32*
O=c1/c(=C/c2ccco2)sc2n1CN(c1cccc(Br)c1)CN=2	51*	-83	74*	-12
COc1ccc(-c2ccc(/C=N/N3C(=O)C4C5C=CC(C6CC56)C4C3=O)o2)c([N+](=O)[O-])c1 (stereo unspecified)	64*	19	9.5*	3
CC(=O)Oc1ccc(C(=O)Nc2ccccc2C(=O)Nc2ccc(C(=O)O)cc2)cc1	6	-9	2	-19
CC1=NN(c2ccccc2)C(=O)/C1=C\C=C\c1ccccc1	2	16	11	-11
CCC(=NN=C(CC)c1ccccc1O)c1ccccc1O	nt	0	nt	5
O=C(COC(=O)c1cc(S(=O)(=O)N2CCOCC2)ccc1O)NCc1ccc2c(c1)OCO2	nt	7	nt	1
SMILES	eIF4H FP inh	MLLE-PAM2 inh	PABP polyA inh	NRP1-CendR mod
COc1ccc(-c2cc(C(F)(F)F)c3c(N)c(C(=O)NCCSC)sc3n2)cc1	-12	43	1	-38
COc1cccc(/C=C/C(=O)OCC(=O)c2ccc(Br)cc2)c1	nt	7	nt	18*
CC1CCCCC1NC(=O)c1cccc(NC2=NC3CS(=O)(=O)CC3S2)c1 (stereo unspecified)	-12	-93	2	8
C[C@H](CO)N1C[C@H](C)[C@@H](CN(C)S(=O)(=O)c2cccs2)Oc2c(NS(=O)(=O)c3ccc(F)cc3)cccc2C1=O	nt	-4	nt	-7
CCCCNC(=O)[C@@H]1CCCN1S(=O)(=O)c1cccc2cccnc12	nt	0	nt	33*
C=CCSC1=C(C#N)C(c2ccccc2OCC)C(C#N)C(=O)N1 (stereo unspecified)	1	41*	0	-8
NS(=O)(=O)c1ccc(CNC(=O)Cc2cccs2)cc1	58*	-28	16	-10
O=C(Cc1cccs1)NCc1ccccc1	1	8	1	6
CC(=O)c1ccccc1C(=O)N1CCC(CCC(=O)NCc2ccc(F)cc2)CC1	nt	12	nt	-1
COc1cc(NC(=O)c2cccs2)c(C(=O)OCC(=O)NCc2ccco2)cc1OC	89*	-24	62*	-10
COc1cc(C(=O)NC2=NCCS2)ccc1OCc1c(C)noc1C	-5	42*	2	-4
CCO[C@@H]1OC(C(=O)O)=C[C@H](C)[C@H]1CCCO	34	-6	52*	-1
O=C(Nc1ccc(Cc2ccncc2)cc1)c1cccc([N+](=O)[O-])c1	6	-1	-2	-2
CCCCCCCCCCOC(=O)Cn1c(COc2ccc(Cl)cc2)[n+](C)c2ccccc21	20	7	14	20*
O=c1c2cc(N3CCOCC3)ccc2[nH]c(=S)n1Cc1ccccn1	37*	-28	52*	-1
